Test results taken from PubChem BioAssay (NCI).
“And” between values parts separate entries of the source, which are not always exact repeats. Equal entries are not always repeated. Compounds without any hit were thinned out: in the full panel of roughly 79,000, 15% have a hit. The source made the active and inactive calls. Rule as the data show it: active = growth inhibition above about 70%; inactive = the rest.

Assays:
[1] = NCI Yeast Anticancer Drug Screen. Data for the rad50 strain (AID 155);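 also: 0% = growth of vehicle-only cultures of the same strain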; settings: S. cerevisiae rad50 strain growth inhibition, active compounds read high; at 50.0 µM unless noted
In short: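 A DNA repair-deficient yeast mutant serves as the test organism; compound-induced growth inhibition is calculated against vehicle-treated cells.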

[2] = NCI Yeast Anticancer Drug Screen. Data for the mec2-1 strain (AID 157); settings: S. cerevisiae mec2-1 strain, active compounds read high; at 50.0 µM unless noted
In short: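 Using mec2-1 yeast: add compound, measure growth, express inhibition versus vehicle-treated cultures.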

[3] = NCI Yeast Anticancer Drug Screen. Data for the sgs1 mgt1 strain (AID 161);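 also: 0% = growth of cultures given vehicle only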; settings: S. cerevisiae sgs1 mgt1 strain, active compounds read high; at 50.0 µM unless noted
In short: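 Percent growth inhibition was derived by comparing compound-exposed mutant yeast with vehicle-exposed cultures. The strain carries alterations in DNA damage repair.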

[4] = NCI Yeast Anticancer Drug Screen. Data for the cln2 rad14 strain (AID 165);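 also: 0% = growth equal to vehicle treated cultures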; settings: S. cerevisiae cln2 rad14 strain, active compounds read high; at 50.0 µM unless noted
In short: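 Yeast strain cln2 rad14, bearing defects in cell cycle control and DNA repair, serves as the test system; values reflect growth inhibition compared with vehicle.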

[5] = NCI Yeast Anticancer Drug Screen. Data for the bub3 strain (AID 167); settings: S. cerevisiae bub3 mutant strain, active compounds read high; at 50.0 µM unless noted
In short: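 Inhibition values come from growth of compound-treated mutant yeast normalised to vehicle-treated controls.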

[6] = NCI Yeast Anticancer Drug Screen. Data for the mlh1 rad18 strain (AID 175); settings: S. cerevisiae mlh1 rad18 strain growth inhibition, active compounds read high; at 50.0 µM unless noted
In short: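 Steps: expose repair-defective yeast to compound; measure growth; express inhibition against vehicle-treated controls.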

Measured: growth inhibition

O=C(O)[C@H](Cc1ccccc1)N1C(=O)N[C@@H](Cc2ccccc2)C1=O
inactive: [1] -21.6% | [2] -1.7% | [3] 4.75% | [4] 2.35% | [5] 3.6% | [6] -2.7%

COc1ccc(/C(=N/N)C(C)(C)C)cc1
inactive: [1] 5.8% | [2] -2.8% | [3] -7.95% | [4] -15.8% | [5] -1.6% | [6] -1.9%

CCCCCCCCCCCCCCCC(=O)c1ccccc1
inactive: [1] 33.2% | [2] 27.2% | [3] 28.4% | [4] 52.6% | [5] 21.1% | [6] 42.5%

O=Nc1ccc2ccccc2c1N=Nc1ccccc1C(=O)O
inactive: [1] 20.5% | [3] 45.6% | [4] 14.3% | [5] 53% | [6] 35.8%
active: [2] 72.5%

O=C1CC2c3ccccc3CCN2C2=C1CCC2 (centres undefined)
inactive: [1] 13.6% | [2] 13.1% | [3] -0.4% | [4] -16.2% | [5] 0.5% | [6] 18.7%

O=c1ccc2ccc3[nH]onc3c2c1
inactive: [1] 10.2% | [2] -12.6% | [3] -5.85% | [4] -48.8% | [5] -26.4% | [6] -2.2%

OC1(Cc2ccccc2)CCCCCC1
inactive: [1] -2.3% | [2] 1.3% | [3] 2.15% | [4] -64.7% | [5] -0.95% | [6] 1.95%

N#Cc1c(-c2ccc(Cl)cc2)c(-c2ccc(Cl)cc2)nn(CCOC(=O)CCC(=O)OCCn2nc(-c3ccc(Cl)cc3)c(-c3ccc(Cl)cc3)c(C#N)c2=O)c1=O
inactive: [1] -11.7% | [2] 8.95% | [3] 5.5% | [4] -24.4% | [5] 4.75% | [6] 26.4%

O=[N+]([O-])c1ccc(/C=C(/c2ccc([N+](=O)[O-])o2)S(=O)(=O)c2ccccc2)cc1
active: [3] 76.8%
inactive: [1] 64.8% | [2] 13.8% | [4] 43% | [5] -1.25% | [6] 60.5%

O=C1NCC2(CCNCC2)N1
inactive: [1] -10.3% | [2] 16.7% | [3] 6.45% | [4] 15.6% | [5] 11.1% | [6] -70.6%

CN(C)c1ccc(/C=C(\C#N)C(=O)O)cc1
inactive: [1] 33.8% | [2] -12.9% | [3] 2.8% | [4] 11.7% | [5] 30.8% | [6] 38.2%

CCOC(=O)C(Cc1cc(N)c(Oc2ccc(OC)cc2)c(N)c1)NC(C)=O (centres undefined)
inactive: [1] -16.1% | [2] -36.9% | [3] -4.65% | [4] 14.9% | [5] -9.1% | [6] 5.25%

CO/C(=N\N=C\c1ccc(C(F)(F)F)cc1)c1ccncc1
inactive: [1] 54.5% | [2] 18.9% | [3] 35.3% | [4] 22.4% | [5] 30.9% | [6] 15.3%

O=S(=O)(c1ccc(Cl)cc1)S(=O)(=O)c1ccc(Cl)cc1
inactive: [1] 18.8% | [2] 8.5% | [3] 8.6% | [4] -18.4% | [5] 4.5% | [6] 10.4%

O=[N+]([O-])c1ccc[nH]1
inactive: [1] -6.15% | [2] -9.95% | [3] -4.2% | [4] 15.3% | [5] 3% | [6] 2%

CC(=O)OCC1COC(c2ccc(C)cc2)O1 (centres undefined)
inactive: [1] 12.9% | [2] -2.1% | [3] -13.8% | [4] -2.5% | [5] -4.45% | [6] -11.8%

O=C(/C(=C1\SS/C(=C(/C(=O)c2ccccc2)c2ccccc2)S1)c1ccccc1)c1ccccc1
inactive: [1] 34.6% | [2] 14.6% | [3] 17.7% | [4] 7.3% | [5] 5.75% | [6] 6.45%

C1=NC(c2ccccc2)=CN(C2CCCCCCCCCCC2)C1(c1ccccc1)C1CCCCCCCCCCC1 (centres undefined)
inactive: [1] -18.2% | [2] -8.55% | [3] -12% | [4] -19.4% | [5] 12.3% | [6] 13.2%

C(=N\N1CN(/N=C/c2ccccc2)C(c2ccccc2)C1c1ccccc1)/c1ccccc1 (centres undefined)
inactive: [1] -6.2% | [2] -3.15% | [3] 4.5% | [4] 7.35% | [5] -1.65% | [6] 7.05%

O=C(O)c1ccccc1-c1ccccc1
inactive: [1] -19.2% | [2] -36.1% | [3] -12.4% | [4] 4.3% | [5] -15.3% | [6] -1.9%

CCCCNC(=S)NNC(=O)c1ccncc1
inactive: [1] -0.35% | [2] 3.65% | [3] -0.55% | [4] 5.5% | [5] 10.7% | [6] 3.45%

CC1=NN(C(=O)Cc2ccccc2)C(=O)/C1=C\C=C\c1ccccc1
inactive: [1] 11.3% | [2] -28.2% | [3] -20.6% | [4] -9.2% | [5] -15.2% | [6] -7.85%

O=[N+]([O-])c1cc(F)ccc1S(=O)(=O)c1ccccc1
inactive: [1] 31.6% | [2] -40.5% | [3] 7.8% | [4] 1.85% | [5] -23.2% | [6] 0.65%

O=c1c2ccccc2c(=O)c2c1c1c(=O)c3ccccc3c(=O)c1c1c(=O)c3ccccc3c(=O)c21
inactive: [1] 22.2% | [2] 9.65% | [3] 30.2% | [4] 29.6% | [5] 0.5% | [6] 22.4%

O=C1c2c(O)ccc(O)c2C(=O)c2c(NCCNCCO)ccc(NCCNCCO)c21
inactive: [1] 61.9% and 31.9% | [2] 21.6% and -16.4% | [3] 54.2% and -52% | [4] -41.9% and -21.4% | [5] 9.5% and -63.3% | [6] 41% and -16.6%

Clc1ccccc1C1SCc2nc3ccccc3n21 (centres undefined)
inactive: [1] 10.8% | [2] -7.85% | [3] 53.2% | [4] 18.9% | [5] 26.4% | [6] 22.6%

CCOC(=O)C(CC(C)C)NC(=O)c1ccc(C)c(OCc2ccccc2)c1[N+](=O)[O-] (centres undefined)
inactive: [1] 17.9% | [2] -8.75% | [3] 37.9% | [4] 0.6% | [5] 11.6% | [6] -3.9%

S=C(NC1CCCCC1)SSSC(=S)NC1CCCCC1
inactive: [1] -6.7% | [2] -4.65% | [3] -8.05% | [4] 15.2% | [5] -17.4% | [6] 6.8%

CC(C)(C)OC(=O)/N=C/c1c(O)c2ccccc2oc1=O
inactive: [1] -36.5% | [2] -20.5% | [3] -21.8% | [4] 9.75% | [5] -17.4% | [6] -26%

BrC(Br)(Br)Br
active: [1] 74%
inactive: [2] 12.6% | [3] 31.8% | [4] -19.6% | [5] 27.4% | [6] 57.2%

CC(=O)Nc1c(C)cc([N+](=O)[O-])c2ccccc12
inactive: [1] -0.7% | [2] -2.45% | [3] -14.9% | [4] -9.45% | [5] 8.05% | [6] -13.3%

CC(C)C1Oc2ccc(Br)cc2C1O (centres undefined)
inactive: [1] 11.2% | [2] 8.15% | [3] 2.25% | [4] -13.1% | [5] 18.7% | [6] 5.6%

CC(C)=NOc1ccccc1[N+](=O)[O-]
inactive: [1] 8.65% | [2] 6.15% | [3] 7.15% | [4] -14.7% | [5] -13.2% | [6] 12.1%

COc1cc(C(=O)NO)ccc1O
inactive: [1] -0.15% | [2] -12.6% | [3] -15.1% | [4] -1.95% | [5] -6% | [6] -1.4%

COC1OC(CO)C(O)C(Nc2ccc([N+](=O)[O-])cc2[N+](=O)[O-])C1O (centres undefined)
inactive: [1] 7.2% | [2] 1.05% | [3] 19.1% | [4] -53.6% | [5] -10.8% | [6] 1.1%

O=C(O)CN(CCO)CCN(CC(=O)O)CC(=O)O.[Fe+2]
inactive: [1] 6% | [2] -32% | [3] -18.5% | [4] 18.6% | [5] -14.5% | [6] 2.25%

N/N=C1/CCN2CCCc3cccc1c32
inactive: [1] 11.2% | [2] 2.75% | [3] 1.25% | [4] -27.4% | [5] -19.4% | [6] 10.1%

CC1NC(=O)OC12CCCCC2 (centres undefined)
inactive: [1] 16.4% | [2] -3.55% | [3] -2.95% | [4] -27.6% | [5] -7.5% | [6] -30.4%

CC(=O)N1C=CC(=Cc2ccccc2)C=C1
inactive: [1] -0.15% | [2] 5.55% | [3] -30.6% | [4] -1.25% | [5] 12.8% | [6] 3.95%
